Screens as filed in PubChem.
Rows were chosen to be rich in hits. Some 10% of all compounds tested hit in one or more screens of this group.
Pf growth 48h: P. falciparum growth inhibition at 48 hours (one generation); Potency, µM (top dose mostly 28.7 µM), inactives show at the top dose activity change, negative = inhibition, actives largely listed as inhibitors; actives 5.9% (n = 310,000); AID 504832; P. falciparum luciferase growth in erythrocytes, 48 h; further: on the % scale 0 is the no-effect control and ±100 the full control effect
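Luminescence readout; reporter = integrated firefly luciferase in P. falciparum. RBC culture at 2% hematocrit, 0.1% parasitemia final, 37 C/5% CO2; decreased signal taken as growth inhibition.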
SARS PLP yeast: inhibitors of SARS-CoV papain-like protease in yeast; S. cerevisiae expressing SARS-CoV PLpro, growth rescue; Potency, µM (top dose mostly 32.9 µM), without a hit: top-dose activity, positive = growth rescue, hits mostly activators; actives 0.19% (n = 330,000); AID 485353; calls by dose curve; further: 0% is about no effect; nearly all actives have a fitted effect of over 55% in size
Pf growth 96h: P. falciparum growth inhibition at 96 hours; P. falciparum luciferase reporter growth, 96 h; Potency, µM (series often up to 28.7 µM), inactives show at the top dose activity change, negative = inhibition, hits mostly inhibitors; actives 6.9% (n = 320,000); AID 504834; further: on the % scale 0 is the no-effect control and ±100 the full control effect
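P. falciparum expressing integrated firefly luciferase grown in erythrocytes (2% hematocrit, 0.05% parasitemia final) with compounds for 96 hours at 37 C, 5% CO2. Growth inhibition read as loss of luminescence after adding luciferase detection reagent.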
NS1 function inh: influenza NS1 inhibition; actives 0.4% (n = 270,000); Potency, µM (titrated, usually from 46.1 µM), inactives show at the top dose activity, positive = more growth; AID 2326; calls by dose curve; further: actives are rising curves; nearly all actives have a fitted effect of over 50% in size
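Read-out: OD600 growth recovery of NS1-expressing budding yeast. Cells grown overnight at 30C in -URA glucose medium, washed, resuspended and diluted 1:100 in 2% galactose assay medium, pH 6.0. Same strain lacking NS1 served as positive control.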
* hit, by the source's call; ? = inconclusive; . = not tested or not shown. Unless noted, the call rests on the fitted dose curve; in most records, active means well fitted inhibition curve with a large enough effect; inconclusive means small, poorly fitted or top-dose-only effect, or another doubt; inactive means no such curve, though single readings can be large or run the other way. Potency means the concentration at half of the fitted maximal effect.

SMILES	Pf growth 48h	SARS PLP yeast	Pf growth 96h	NS1 function inh
N=c1c2c3c(sc2ncn1Nc1ccccc1)CCC3	1.7µM*	0%	2.9µM*	-5%
O=S1(=O)N(Cc2ccccc2F)CCCN1Cc1c(F)cccc1Cl	10%	-6%	-5%	-35%
CS(=O)(=O)N(CC(=O)NCc1ccncc1)c1cc(Cl)ccc1Cl	-3%	1%	?	2%
CCCN1C(=O)C2(OCCO2)c2cc(Cl)ccc21	11%	2%	7%	-13%
Cn1ccnc1C1CCCCN1Cc1nc(-c2ccc(Cl)cc2)no1 (stereo unspecified)	12µM*	1%	?	-6%
O=C(COc1ccc(S(=O)(=O)N2CCCC2)cc1)N1CCCC1	-30%	1%	-2%	-4%
COc1ccc(C2N(c3ccc(Cl)cc3)N=C(C(C)=O)N(C)N2C(C)=O)cc1 (stereo unspecified)	?	-2%	?	.
CN(C)c1ccc(/C=C/c2cc[n+]([O-])cc2)cc1	66%	7%	2.1µM*	-7%
CCOC(=O)c1c(C)[nH]c(C(=O)OCC(=O)N2CCN(S(=O)(=O)c3ccccc3)CC2)c1C	.	-1%	-60%	-1%
CCOC(=O)c1ccc(Nc2ncnc3ccccc23)cc1	2%	-9%	288%	.
CNC(=S)N(Cc1ccc(OC)cc1)C1CC(=O)N(c2ccc(OC)cc2)C1=O (stereo unspecified)	-22%	-16%	?	11%
C[C@@H]1COC(=O)[C@H](CC(=O)OC(C)(C)C)C/C=C\C[C@@H](CC(=O)NCCO)C(=O)N1	.	-1%	.	.
NC(=O)CSc1nc2ccccc2c(=O)n1CCc1ccccc1	11%	1%	5.9µM*	-6%
O=C1CCC(C(=O)Nc2ccc(Cl)cc2)N1 (stereo unspecified)	2%	1%	5.2µM*	6%
CCOC(=O)c1cc(-c2ccc(Cl)cc2)nc2c1c(C)nn2CCC#N	?	-1%	?	-55%
Nc1nc2ccccc2n1CCOc1ccc(F)cc1	8.3µM*	-5%	15µM*	-5%
COC(CN(C(=O)CCl)C(C(=O)NC1CCCCC1)c1ccccc1C)OC (stereo unspecified)	15µM*	-13%	?	-4%
Cc1cc(N2CCCC2)nc2ccc(NC(=S)NC(C)C)cc12	10µM*	-5%	-24%	.
CC(=O)Nc1ccc(C2Nc3cc(C)c(C)cc3NC3=C2C(=O)CC(C)(C)C3)cc1 (stereo unspecified)	6%	3%	8.3µM*	-20%
O=S(=O)(/N=C(/Nc1ccccn1)c1ccccc1)c1ccc(F)cc1	48%	13%	17%	3%
Clc1ccc2c(NCc3ccccn3)ccnc2c1	0.66µM*	0%	0.47µM*	3%
COc1ccc(CC(=O)OCC(=O)N2CCCc3ccccc32)cc1OC	18%	-11%	3%	.
C[C@H]1c2cccc(O)c2C(O)=C2C(=O)C3(O)C(O)=C(C(N)=O)C(=O)[C@@H](N(C)C)[C@@H]3[C@@H](O)[C@@H]21 (stereo partly specified)	4.7µM*	.	0.37µM*	.
CCCCNc1nnc(SCC(=O)c2c(N)n(CCC)c(=O)[nH]c2=O)s1	12µM*	-1%	9.3µM*	.
COc1ccc2[nH]c(=O)c(C(c3nnnn3C(C)(C)C)N(Cc3ccco3)CC3CCCO3)cc2c1 (stereo unspecified)	9.3µM*	8%	5.9µM*	-19%
SMILES	Pf growth 48h	SARS PLP yeast	Pf growth 96h	NS1 function inh
CCN(CC)CCCNc1nc(-c2ccccc2)nc2ccccc12	?	10%	?	2%
COc1ccc(N2C(N)=NC(N)=NC23CCCC3)cc1	0.93µM*	2%	102%	0%
COc1ccccc1C(c1nnnn1C(C)(C)C)N1CCCc2ccccc21 (stereo unspecified)	?	1%	?	7%
Cc1c(O)ccc(/C=N/Nc2nc(-c3cccnc3)nc3ccccc23)c1O	?	-1%	10µM*	3%
CC(C)(C)c1ccc2c(S(=O)(=O)O)c(C(C)(C)C)ccc2c1	-4%	.	?	.
CC1CCc2c(C(=O)NCCN3CCOCC3)csc2C1 (stereo unspecified)	60%	-11%	8.3µM*	?
O=C(NCc1cccc(C(F)(F)F)c1)C1CCN(c2ncccn2)CC1	8%	-6%	22%	-3%
N=c1c2c3c(sc2ncn1Cc1ccccc1)CCCC3	?	-19%	47%	-3%
Cc1ccc(Oc2cc(NN3CCCCC3)c([N+](=O)[O-])cc2[N+](=O)[O-])c([N+](=O)[O-])c1	-6%	7%	?	-1%
COc1ccc2cc(OCC(=O)NNC(=O)Nc3ccc(F)cc3)ccc2c1	14%	2%	?	9%
Fc1ccc(C2c3cccn3CCN2C(=S)Nc2cccc(Br)c2)cc1 (stereo unspecified)	12µM*	-10%	?	.
CC(CCc1ccccc1)NC(=O)CCNC(=O)c1ccccc1Cl (stereo unspecified)	.	1%	.	.
CC(C)CC(=O)NC(Nc1ccccc1F)C(Cl)(Cl)Cl (stereo unspecified)	-5%	4%	10µM*	-21%
CN(c1ccccc1)S(=O)(=O)c1ccc(C(=O)Nc2nnc(C3CC3)o2)cc1	12µM*	7%	5.2µM*	.
COc1ccc(-c2nc(-c3ccccc3)c(-c3cc([N+](=O)[O-])ccc3C)[nH]2)cc1O	5.2µM*	-22%	?	21%
CCOC(=O)CCCN	.	.	.	-7%
Cc1cccc(OCC(=O)NCc2cc(C)nc3ccccc23)c1	-13%	0%	9.3µM*	.
Cc1cc(C)nc(N/N=C/c2ccccc2OCc2cccc(Br)c2)n1	1%	-9%	?	-33%
O=C(Nc1ccc(Cl)c(S(=O)(=O)N2CCOCC2)c1)c1cccs1	.	-1%	.	.
Cc1cccn2c(CNCCc3ccco3)c(C(=O)N3CCOCC3)nc12	?	2%	0%	3%
Cc1ccc(C2(C)NC(=O)N(CC(=O)N3CCN(S(=O)(=O)c4cccc(F)c4)CC3)C2=O)cc1 (stereo unspecified)	-19%	4%	12µM*	-4%
COCc1c(Br)c(C)nc(OCC(=O)N/N=C/c2cc(C)n(-c3ccc([N+](=O)[O-])cc3)c2C)c1C#N	12µM*	-4%	?	7%
CC12CCC(C(=O)N(CSC(=S)N/N=C\c3ccccc3)C1=O)C2(C)C (stereo unspecified)	?	10µM*	?	?
CC(=O)N1c2ccc(S(=O)(=O)N(C)CC(=O)NC(C)c3ccccc3)cc2CC1C (stereo unspecified)	-12%	1%	9.3µM*	3%
COc1cc(CNCCc2ccc(S(N)(=O)=O)cc2)ccc1OCC(=O)NC1CCCCC1	?	-2%	?	4%
Cc1cc(C)nc(N2CCC(C(=O)Nc3ccc(Oc4ccccc4)cc3)CC2)n1	-8%	2%	12µM*	-13%
CCN(CC)C(=O)CC(c1cc(OC)c(OC)c(OC)c1)c1c(OC)cc(OC)c2c(-c3ccccc3)cc(=O)oc12 (stereo unspecified)	4.7µM*	1%	4.1µM*	-10%
COc1ccc(NC(=O)CN2CCC(C)CC2)cc1	31%	4%	.	6%
COc1ccccc1CNS(=O)(=O)CCNC(=O)c1ccccc1	6%	-2%	6%	.
Cn1ncc([N+](=O)[O-])c1C(=O)N1CCCCCC1	4%	1%	?	-4%
